According to the supplement of paper PMC12632987:
Whole data set: some 4,500 sequences, median “median log2 fold change of GCK-ALFA target abundance (FLAG IP / Myc IP barcode read proportion)” near 0.078, cut for the lowest 2% near -0.6. Only a selection was taken, and the lowest values are over-represented in it overall.

B1: GBRAP_11_2721 (protein)
chain: KAEKLKALAEKAEALAEKVEKLIKEGPKKEEIKKLAEEVEKLREEAKKIGASEDVLKTLDIAAENLKKAIEDPSNVEEHLKNAAAALRVAAGQLLLEAEE
B2: GBRAP_160_4055 (protein)
chain: AEEKERLIADVDAAEAAILAVIDEEGAEAAAVMADGEFGAIIMEAAELPTASDELVDALEAIRDALVAGLRANAAASPAELKALVRAAAAAAKEAIKKHY
B3: GBRAP_160_4135 (protein)
chain: SEELEKLIKEIKEIGEEALEMIEGETPENAKVIARVALGDIVMLVESNDAISEETEDEIGKIADEAEATLKANPDLTVEEIKALLKEATEKVVEIIEKEK
B4: GBRAP_52_6087 (protein)
chain: MEERLEKLAKEIAEAVAAGKRDEALALMEKAIKELSVEEIKKLFKLAAELVAKLGEEAEELFVDLLDEAEDLLIEAGISEEDALLIVGDAEAALAKAVAA
B5: GBRAP_52_6086 (protein)
chain: MEERLEALAREIAAAVAAGDREGALALIEEAIKELSVEEIRRLLRLAAERVAALGEDAHVLFVDLLDEAEDLMIKAGISEEDALLIVGDAEAALAKAVAA
B6: GBRAP_160_4202 (protein)
chain: EEKVKKIIEELKEETEEVIKLLDEVSVEEAAVFAEVEFGSVLMLAVELGIENDEILDVIDEAGDKIVKYLKENKDASVEELKKKIKEITEEAIKKIKELA
B7: GBRAP_39_5664 (protein)
chain: EEDEENELLFEYYLAKAEGYRIKEGISDEELIERGKELLKAIAKEHPEIKELVEELLKEVDKGDEDVGLAAAGIALDYLEGLPIEEIKEHLEKLLKYVKK
B8: GBRAP_184_5111 (protein)
chain: KLLEETIKANNKEELEKKLTEVVEKAVKEKADLLVIVEIPNLTPEMAEIIMDKVAKAKEAGIKNVLVEIVSDNLSDEVIDTIDKKAKEYGLTNVVLAMKE
B9: GBRAP_153_3948 (protein)
chain: SMESKEKLEKAKKLIEKIKKSEDPTEYIKELAKLLASMNLEERLEVAKEFNSLSEETVYKIFLTLATEEGFSVEELLELTTELNEEQQAAALKAIVEAQK
B10: GBRAP_39_5630 (protein)
chain: EEEEELELLESLAEADLAKREVETGLPAEELYAELLARAREAAADDPELLALIERLAALAEEHGPEARERLAAAMAAYLAGLPKEDIKRLLTALIEELEA
B11: GBRAP_48_5830 (protein)
chain: MKIDLEKLEALVKETVEEMKELYEEAKKEGLSDEDILKMIKAELGDLALELEEEGYTKAADYLLERENRDELAKKLLELFKEGKYEEAYEYLLKKLKEAE
B12: GBRAP_160_4619 (protein)
chain: SEKVEELKKFVEEEFEETKEMIVGQTPEERAAIVDVTIGEIILEAEELEVVSDETLDEIDEIGDELVETILANPDLTDEEIKALIDEAREKIIALIEKDE
B13: GBRAP_160_4617 (protein)
chain: SSKIEELKKFVKEEFEEAKEMIEGETPEQRAAIVDVTIGEIILEAEELEVVSDESLEKIDEIGDELVETILENPDLTEEEVKELIDEAEKKIIEIIEEDE
B14: GBRAP_53_6397 (protein)
chain: SAATIAALLAELRALIAEVDADPTLDPEEVAARAGELLRAAVAAGAPAAELTALARELAAAVAARGLGVEVGTRLAATAAAAGAEEVAAVFTEAAVEDLE
B15: GBRAP_26_5497 (protein)
chain: FLEEILEELRREIKEILKDESPELQAAVIATAEDLLLEADEEIEENAEDEEKIKEAIEKAVEEMRKELERFGLSEEKIEKIVEALRRALEKVAERIKEEA
B16: GBRAP_52_5995 (protein)
chain: SAARIEAVAREIVALVLAGDREGARALIRKAFRELSDEEIVEMVRLATRLLMEDPRATDEDIRTFIDLVLDTAEEEGLDEETIADIIGAIATAIKEAELK
B17: GBRAP_125_3094 (protein)
chain: EEEALLAALRRLALALGFSEEEAEELAELAARSSLRQTLYALFAAEGYEELADLVEKLTEEQAREALLRLAAWLDAHPDASREEVVARAREIAEELLAAA
B18: GBRAP_160_4419 (protein)
chain: DELIEEVDELLDETEELVVELVEEGKREEAIAALRVGAGEILLLLDEDESVSEETEEKVDKILDETIKKFEENKDASPEEVRELLDKAREEILAVLKEGS
B19: GBRAP_137_3646 (protein)
chain: PNVTITKETIDDLVEINIEFDDPEKAEEAAELIRDVAHEHGALAVSIEINEDGTLEATIWVPKDKAQALIDALVTRLRTELGANVTVIDKDTGETTVVKA
B20: GBRAP_137_3669 (protein)
chain: MIEAEIELENGLAFARITVEGSKEELERAAEIAEDIAGEIPNLAVSVELSEDGTLVIDVFGTKEDVLKFLKELAKRLNKTVKVKTKNLETGEEKEEVIEP
B21: GBRAP_125_3103 (protein)
chain: EEEELLEALKALALALGFSEEDAEEAAELARRFSLKNTLIAILLAEGEEELAELVEKLTEEQAKEVLKKLAEWLKENPNASKEEVIKKLKELVEEALKKA
B22: GBRAP_125_3104 (protein)
chain: SEEELLEDLKALALALGFSEEDAEEAARLAAEFSLKNTLIAILLAEGEEELAELVEKLTEEQAKEVLKKLAEYLKKHPNATKEEVIEKFKELVEEALAKS
B23: GBRAP_125_3102 (protein)
chain: EEEELLEALRRLALALGFSEEEAEEAARLAREFSLRQTLIALLLAEGEEELAELVEKLTEEQAKEVLRRLAEYLEAHPDATREEVVAKLRELVEEALAAA
B24: GBRAP_125_3101 (protein)
chain: MEEELLEALKRFALALGFSEEDAEEAAELAKKFSLKQTLIALLLAEGEEELAELVEKLTEEEAKEVLLKLDEYLKKNPNASKEEVLKKFKELVEEALKAS
B25: GBRAP_184_5289 (protein)
chain: MVEEVVIEAENAEEAIKKIKEAAEKAKKEGKKLRLYLFLKNVDVEGFKKIAELLKELKEEGIIEDAIVEILDERTEEETDKFVEIADKAGIRLVIALSDE
B26: GBRAP_128_3375 (protein)
chain: VNEEFLKEIEELVEKMLESSVEEVRELTKKIVELLSKASLEEQEAAVEIILEKLPEFSVEKLEAIADVLREERKKASPELQELLADVEVEALNEAEEKEE
B27: GBRAP_184_5038 (protein)
chain: AIKEVTIEAKDLEELKAKLAELEEEMKNFKGDLIVHVKSPKFTKEMVEELMSTLKNMLDKGYISSATVGLDGEMTEEVVDLAVKLADEAGIKVVLALDEE
B28: GBRAP_11_2726 (protein)
chain: RKETILKFAKEAEALAKEIEKLIKEGPTKEGLEKLAKKAKALYEAAKKAGLPEDIVETLKIAAELLKEAIADPKNAEKYLREAAAAFRVAAGLLLLEAEE
B29: GBRAP_14_3852 (protein)
chain: IEELIKAVEETAKETKEMAKEVLPEHAEEVNKKIEELAKKIIKKIKEENLNKEEVAELMDEFAEELAKFIKEKGFANETEIAAIRATILNEAALKLDEIE

target: GABARAP, O95166; test: median log2 fold change of GCK-ALFA target abundance (FLAG IP / Myc IP barcode read proportion) (log2 ratio); each designed protein is fused to an ALFA-tag nanobody in HEK293 cells to bring the named protein to FLAG-tagged glucokinase (GCK); Myc marks an untargeted standard; higher = target protein stabilised (more abundant); details: target protein: 3xFLAG-MCP-GCK-ALFA reporter; HEK293 landing pad (RPLP)
Sequence (O95166 whole entry, the tested form may be a part): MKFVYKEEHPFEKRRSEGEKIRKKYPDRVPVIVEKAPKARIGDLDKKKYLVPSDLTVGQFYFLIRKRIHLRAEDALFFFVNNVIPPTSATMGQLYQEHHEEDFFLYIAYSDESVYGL
Outline: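 Sequencing of reverse-transcribed, amplified circular RNA barcodes from anti-FLAG and anti-Myc immunoprecipitates provided the readout for an ALFA-nanobody-fused binder library recombined into HEK293 landing-pad cells. Those cells were induced with 2 μg mL^−1 doxycycline, transfected with a plasmid expressing a FLAG-tagged target and a Myc-tagged standard, and lysed after 48 h. Target abundance is the per-binder median log2 ratio of FLAG to Myc barcode read proportions. Only barcodes at a proportion of ≥10^−7 in both replicates and binders with ≥3 barcodes per replicate were kept, with a 10^−6 pseudocount added before the two replicates were pooled.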

Binder | median log2 fold change
B1 | 0.0939
B2 | 0.183
B3 | -0.387
B4 | -0.234
B5 | -0.626
B6 | -0.374
B7 | 0.132
B8 | 0.326
B9 | 0.294
B10 | 0.159
B11 | 0.224
B12 | -0.678
B13 | -0.294
B14 | 0.226
B15 | 0.312
B16 | -0.964
B17 | 0.075
B18 | -0.0618
B19 | -0.0128
B20 | 0.0022
B21 | -1.16
B22 | -0.801
B23 | -0.364
B24 | -0.382
B25 | -0.121
B26 | 0.132
B27 | 0.0979
B28 | 0.0545
B29 | 0.15
